Results: PubChem BioAssay AID1159580 (chemical genetic matrix, 2015)
Out of some 5,500 compounds screened, about 2,000 (36%) were called active. Another 18% or so got no clear call; they are omitted. Rule as the data show it: active = normalized growth mostly below about 0.91 (no sharp cut-off); inconclusive = no clear call, values can overlap the other calls; inactive = mostly above about 0.92. Some of the results follow.

Assay: chemical genetic growth profiling, strain panel (AID 1159580);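 also: tested at 20 µM; growth read once vehicle control cultures reached saturation at 30 °C; 1 = growth at the plate median or of vehicle wells; lower values mean less growth of the strain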
Settings: S. cerevisiae deletion strains, growth OD

Measured: normalized growth

Clc1ccc(-c2csc(Nc3ccccc3)n2)s1
active: locus YDL214C, strain PRR2, active compounds read low 0.382 | locus YDR477W, strain SNF1, active compounds read low 0.24 | locus YER123W, strain YCK3, active compounds read low 0.354 | locus YER133W, strain GLC7, active compounds read low 0.363 | locus YFR019W, strain FAB1, active compounds read low 0.593 | locus YGR040W, strain KSS1, active compounds read low 0.311 | locus YGR052W, strain FMP48, active compounds read low 0.203 | locus YGR092W, strain DBF2, active compounds read low 0.33 | locus YHR030C, strain SLT2, active compounds read low 0.146 | locus YHR079C, strain IRE1, active compounds read low 0.452 | locus YHR082C, strain KSP1, active compounds read low 0.23 | locus YHR205W, strain SCH9, active compounds read low 0.273 | locus YJL095W, strain BCK1, active compounds read low 0.224 | locus YJL157C, strain FAR1, active compounds read low 0.434 | locus YJR066W, strain TOR1 (second series), active compounds read low 0.471 | locus YJR066W, strain TOR1, active compounds read low 0.276 | locus YKL048C, strain ELM1, active compounds read low 0.771 | locus YKL067W, strain YNK1, active compounds read low 0.521 | locus YKL101W, strain HSL1, active compounds read low 0.451 | locus YKL203C, strain TOR2, active compounds read low 0.385 | locus YLR113W, strain HOG1, active compounds read low 0.216 | locus YLR133W, strain CKI1, active compounds read low 0.39 | locus YLR403W, strain SFP1, active compounds read low 0.332 | locus YML070W, strain DAK1, active compounds read low 0.408 | locus YMR205C, strain PFK2 (second series), active compounds read low 0.578 | locus YNL020C, strain ARK1, active compounds read low 0.419 | locus YNL183C, strain NPR1, active compounds read low 0.148 | locus YNL307C, strain MCK1 (second series), active compounds read low 0.28 | locus YOL136C, strain PFK27, active compounds read low 0.453 | locus YOR061W, strain CKA2, active compounds read low 0.414 | locus YOR119C, strain RIO1, active compounds read low 0.409 | locus YOR231W, strain MKK1, active compounds read low 0.435 | locus YPL031C, strain PHO85, active compounds read low 0.295 | locus YPL153C, strain RAD53, active compounds read low 0.438 | locus YPL204W, strain HRR25, active compounds read low 0.435 | locus YPL256C, strain CLN2, active compounds read low 0.289
inactive: locus YAR019C, strain CDC15, active compounds read low 0.933 | locus YBL105C, strain PKC1, active compounds read low 0.933 | locus YBR135W, strain CKS1, active compounds read low 0.929 | locus YBR136W, strain MEC1, active compounds read low 0.923 | locus YBR160W, strain CDC28, active compounds read low 0.925 | locus YDL017W, strain CDC7, active compounds read low 0.928 | locus YDL028C, strain MPS1, active compounds read low 0.936 | locus YDL101C, strain DUN1, active compounds read low 0.943 | locus YDL108W, strain KIN28, active compounds read low 0.926 | locus YDL132W, strain cdc53, active compounds read low 0.94 | locus YDR052C, strain DBF4, active compounds read low 0.933 | locus YDR054C, strain cdc34, active compounds read low 0.907 | locus YDR226W, strain ADK1, active compounds read low 0.936 | locus YFL009W, strain cdc4, active compounds read low 0.929 | locus YFL029C, strain CAK1, active compounds read low 0.923 | locus YFR003C, strain YPI1, active compounds read low 0.933 | locus YFR028C, strain CDC14, active compounds read low 0.926 | locus YIL147C, strain SLN1, active compounds read low 0.932 | locus YJR016C, strain ILV3, active compounds read low 0.925 | locus YKL193C, strain SDS22, active compounds read low 0.921 | locus YMR001C, strain CDC5, active compounds read low 0.925 | locus YMR277W, strain FCP1, active compounds read low 0.921 | locus YNL006W, strain LST8, active compounds read low 0.932 | locus YNL161W, strain CBK1, active compounds read low 0.923 | locus YNL207W, strain RIO2, active compounds read low 0.915 | locus YNL222W, strain SSU72, active compounds read low 0.931 | locus YOL078W, strain AVO1, active compounds read low 0.926 | locus YOR329C, strain SCD5, active compounds read low 0.922 | locus YPL209C, strain IPL1, active compounds read low 0.915 | locus YPR025C, strain CCL1, active compounds read low 0.926 | locus YPR106W, strain ISR1, active compounds read low 0.906 | locus YPR111W, strain DBF20, active compounds read low 0.917 | strain NNK1, active compounds read low 0.916 | strain TSCII, active compounds read low 0.92
